An excerpt weighted towards active compounds, which were near 9.2% of everything screened.
FLuc counter: counter-screen for miR-21 project: firefly luciferase inhibitors or activators; Potency, µM (titrated, usually from 57.5 µM), for inactives: top-dose activity change, negative = inhibition, hits mostly inhibitors; purified FLuc, Km substrates, luminescence inhibition; AID 588342; 360,000 tested, 6.9% active;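 also: plate controls were vehicle for no effect and reference inhibitor for full effect; nearly all actives have a fitted effect of over 55% in size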
Target sequence (P08659 whole entry, looked up): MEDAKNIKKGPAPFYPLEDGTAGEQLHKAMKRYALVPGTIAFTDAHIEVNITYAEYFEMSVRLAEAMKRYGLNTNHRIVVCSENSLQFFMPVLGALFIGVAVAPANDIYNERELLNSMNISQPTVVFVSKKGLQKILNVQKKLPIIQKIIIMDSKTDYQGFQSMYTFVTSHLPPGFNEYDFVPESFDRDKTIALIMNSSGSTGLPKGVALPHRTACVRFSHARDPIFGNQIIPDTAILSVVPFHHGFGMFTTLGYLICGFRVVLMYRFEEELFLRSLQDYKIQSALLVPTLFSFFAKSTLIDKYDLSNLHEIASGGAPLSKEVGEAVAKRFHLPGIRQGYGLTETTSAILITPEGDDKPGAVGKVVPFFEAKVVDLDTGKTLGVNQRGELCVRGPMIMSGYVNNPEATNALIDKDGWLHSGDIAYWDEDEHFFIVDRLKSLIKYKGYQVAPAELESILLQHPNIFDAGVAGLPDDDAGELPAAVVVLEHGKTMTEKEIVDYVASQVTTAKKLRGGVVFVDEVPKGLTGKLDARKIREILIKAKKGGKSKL
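Purified P. pyralis luciferase (10nM final) with 10uM D-luciferin and 10uM ATP (Km levels) in 50mM Tris acetate pH 7.5, 10mM Mg acetate, 0.01% Tween-20, 0.05% BSA; qHTS 6-point titration, ~60 µM downward; luminescence read.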
ELG1 genotox: genotoxicity induction in ELG1-luciferase HEK293T cells | Potency, µM (series often up to 46 µM), for the others: at the highest dose activity change, positive = activation, actives largely listed as activators | AID 504466 | HEK293T ELG1-luciferase reporter, luminescence, 16 h | 330,000 tested, 1.3% active; also: % of control where 0% means no effect; nearly all actives have a fitted effect of over 60% in size
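16 hr compound incubation (37 °C, 5% CO2) of HEK293T cells carrying luciferase-tagged ELG1; luciferase then measured by ONE-Glo luminescence after 30 min at RT.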
NPC1 prom act: NPC1 promoter activation; 320,000 tested, 2.4% active; Huh7 NPC1 promoter luciferase reporter, 24 h; Potency, µM (titrated, usually from 9.22 µM), for the others: at the top dose activation, most hits filed as activators; also: % of control where 0% means no effect; nearly all actives have a fitted effect of over 60% in size
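Stably transfected Huh7 (NPC1 promoter→luciferase), 1500 cells/well in Opti-MEM + 10% FBS, 2 h settle, then compound 24 h at 37 °C. Luminescence after 10 min with Amplite reagent.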
SMN2 splice up: enhancers of SMN2 splice variant expression | HEK293 SMN2-luciferase splicing reporter, luminescence, 30-36 h | Potency, µM (doses to about 46.1 µM), without a hit: at the highest dose activity change, positive = activation, usual class: activators | 210,000 tested, 2.8% active; also: % of control where 0% means no effect; nearly all actives have a fitted effect of over 55% in size
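qHTS luciferase splicing reporter: luminescence rises when SMN2 exon 7 is included in transfected HEK293 cells. Compound exposure lasted 30-36 h at 37C, with 4.5 mM final sodium butyrate as control, followed by a ONE-Glo read.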
ELG1 DNA repair: ELG1-dependent DNA repair inhibition | Potency, µM (titrated, usually from 46.1 µM), inactives show top-dose activity change, negative = inhibition, actives largely listed as inhibitors | 330,000 tested, 2.3% active | HEK293T ELG1-luciferase reporter, luminescence, 16 h; DNA damage induced by 5-fluorouridine; also: % is scaled to controls: 0 for no effect and ±100 for the full control effect; nearly all actives have a fitted effect of over 55% in size
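Step one: seed 2,000 cells per well. Step two: pin-transfer compound or DMSO alongside 5-fluorouridine. Step three: incubate 16 hr, 37 °C, 5% CO2. Step four: add ONE-Glo, wait 30 min, read luminescence.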
Rab9 prom act: activates the Rab9 promoter | Huh7 Rab9 promoter-luciferase reporter, luminescence, 24 h | Potency, µM (top dose mostly 9.22 µM), without a hit: at the highest dose activation, negative = inhibition, usual class: activators | 320,000 tested, 2.8% active; also: % of control where 0% means no effect; nearly all actives have a fitted effect of over 60% in size
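Stable Rab9-luc Huh7, 1500 cells/well, 2 h settle; cmpd in DMSO, 24 h, 37 °C/5% CO2; luciferase reagent 10 min RT; luminescence.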
* marks the source's active call; other numbers are inactive results; ? = inconclusive; nt = no result shown; [ ] = dose if it differs, or a comment. Calls follow the shape of the dose curve; as a rule, active = well fitted curve in the direction sought with a large enough effect; inconclusive = small, poorly fitted or top-dose-only effect, or another doubt; inactive = no such curve, though single readings can be large; an effect the other way counts as inactive or inconclusive. Potency is read from the fitted curve at half-maximal effect.

SMILES	FLuc counter	ELG1 genotox	NPC1 prom act	SMN2 splice up	ELG1 DNA repair	Rab9 prom act
CCN(c1ccc(NC(=O)COC(=O)c2ccc3ccccc3n2)cc1)C(C)C	15.1µM*	2.9%	-3.2%	-12.3%	-5.9%	-1.5%
CCOC(=O)Nc1ccc2nc(N3CCCCCC3)sc2c1	7.57µM*	10.3µM*	?	nt	?	?
Cc1ccc(-n2nc3c(N4CCC(C(=O)N(C)Cc5ccccc5)CC4)nnc(C)c3c2C)cc1	-0.3%	nt	nt	nt	nt	nt
CCc1ccc(-c2nc(SCC(=O)N3CCOCC3)n[nH]2)cc1	16.9µM*	9.5%	7.0%	nt	?	21.7%
COc1ccc(C(C)=O)cc1CC(=O)Nc1ccccc1-c1ccccc1	-0.1%	-2.4%	-1.6%	nt	11.6µM*	-1.8%
O=C(CCCOc1ccc(Cl)cc1Cl)n1nnc2ccccc21	?	0.9%	-1.6%	-7.5%	1.6%	0.0%
Cc1ccc(-n2nc3c(=O)n(CC(=O)NC(C)CCc4ccccc4)nc(C)c3c2C)cc1 (centres undefined)	4.0%	13.5%	-31.6%	nt	0.651µM*	-34.3%
COc1ccc(/C=C2\S/C(=N/S(=O)(=O)c3cccs3)NC2=O)cc1	19µM*	-0.7%	-4.1%	8.6%	-5.1%	-0.6%
NCCOc1ccccn1	nt	nt	nt	10.6%[9.22 µM]	nt	nt
COCCCN1C(=O)c2ccc(C(=O)OCC(=O)N(CCC#N)c3cc(C)cc(C)c3)cc2C1=O	-0.4%	0.2%	-1.2%	nt	?	0.4%
COc1ccc(-c2cc(C(F)(F)F)n3nc(C(=O)Nc4cccc(C(F)(F)F)c4)c(Br)c3n2)cc1	2.8%	nt	nt	-11.3%	nt	nt
Cn1c(=NC(=O)c2ccccc2[N+](=O)[O-])sc2cc(S(C)(=O)=O)ccc21	0.536µM*	8.2µM*	0.355µM*	2.24µM*	?	0.562µM*
O=C(CSc1ncnc2ccccc12)Nc1ccc2c(c1)OCCO2	16.9µM*	-8.9%	-0.3%	-0.5%	11.7%	13.5%
Fc1ccccc1/C=N/Nc1nn[nH]n1	0.5%	4.9%	-2.6%	-15.9%	2.9%	13.6%
O=C(O)CSc1nc2ccccc2[nH]1	-1.2%	-1.6%	-3.8%	-2.0%[9.22 µM]	4.2%	5.6%
COc1ccc(NC(=O)NNC(=O)CCc2ccc(O)c(O)c2)cc1OC	-0.7%	3.0%	-8.4%	nt	4.5%	0.5%
Cc1cc(C)n2nc(C(=O)Nc3ccc4c(c3)OCO4)nc2n1	23.9µM*	?	19.0%	?	?	28.9%
O=C(NCC(=O)N1CCCCC1)c1ccc(Cl)cc1Cl	19µM*	16.4µM*	?	?	?	3.98µM*
C=CCOc1ccc(C(=O)NC2CCCCC2)cc1	12µM*	?	?	nt	?	?
COc1ccccc1N1CCN(C(=O)Nc2ccc([N+](=O)[O-])cc2)CC1	0.5%	-3.9%	1.6%	5.0%	14.6µM*	-0.8%
Cc1ccc(OC(C)C(=O)Nc2cc(C)on2)cc1 (centres undefined)	19µM*	-7.8%	-0.6%	nt	4.7%	-1.1%
O=S(=O)(c1cccs1)N1CCN(CCOc2ccc(Cl)cc2)CC1	nt	-1.0%	-10.0%	nt	-18.5%	-18.2%
Cc1ccc(NC(=O)N2CCc3ccccc3C2)cc1	12µM*	8.2µM*	2.82µM*	11.2µM*	?	3.55µM*
Cc1cccn2c(Nc3ccc4c(c3)OCCO4)c(-c3ccc(Br)o3)nc12	?	nt	nt	2.9%	nt	nt
Cc1cccc(NC(=O)c2cc(-c3cc(Cl)ccc3O)n[nH]2)c1	?	17.9%	2.24µM*	nt	?	?
SMILES	FLuc counter	ELG1 genotox	NPC1 prom act	SMN2 splice up	ELG1 DNA repair	Rab9 prom act
CCCCCOC(=O)CSc1nc2sc3c(c2c(=O)n1Cc1ccccc1)CC(C)(CC)OC3 (centres undefined)	3.0%	nt	nt	-4.8%	nt	nt
COc1ccc(-c2cn3c(C)c(C(=O)NC(C)(C)C)sc3n2)cc1	5.36µM*	?	2µM*	nt	?	0.631µM*
COc1ccc(NC(=O)/C=C/c2ccc(C)o2)cc1S(=O)(=O)N1CCOCC1	-2.2%	-4.8%	-0.9%	-28.3%	?	-4.8%
O=C(CSc1ccccc1C(=O)O)Nc1ccc2c(c1)OCO2	?	-0.2%	-2.3%	nt	22.4%	-5.3%
O=C(O)CCCNc1cc(N2CCC3(CC2)OCCO3)c2noc3c2c1C(=O)c1ccccc1-3	10.7µM*	?	3.98µM*	-35.6%	?	2.24µM*
Cc1ccccc1/C=C/c1nc2ccccc2c(=O)n1CCc1ccccc1	-8.3%	-5.2%	-1.1%	-20.0%	16.4µM*	-3.8%
COc1ccc(C(=O)/C=C2/Sc3cc4c(cc3N2C)OCO4)cc1	?	?	16.7%	nt	?	?
CSCc1ccc(C(=O)N2CCCC(Nc3ccc4c(c3)OCCO4)C2)o1 (centres undefined)	?	-0.3%	1.6%	nt	9.1%	-0.5%
COc1cccc(C2=NOC(C(=O)Nc3ccc4c(c3)OCO4)C2)c1OC (centres undefined)	-17.8%	0.0%	8.5%	nt	-7.4%	8.8%
COc1ccc(-c2cn3c(C)c(C(=O)NC(C)C)sc3n2)cc1	?	14.9%	24.4%	-3.6%	16.5%	?
Cc1ccc(/C=N/N=C/c2ccc(C)s2)s1	0.675µM*	3.66µM*	1.58µM*	7.08µM*	?	2.24µM*
CC(=O)N1N=C(c2ccc(C)cc2)OC1c1ccc(C)cc1 (centres undefined)	16.9µM*	18.4µM*	?	25.5%	?	?
CN(c1ccccc1)S(=O)(=O)c1ccc(Cl)nc1	-0.9%	0.0%	-5.9%	22.5%	8.6%	-0.5%
Cc1ccc(C)c(N2CCN(C(=O)Nc3ccc4c(c3)N(C)C(=O)CS4)CC2)c1	?	-11.4%	-21.5%	nt	6.51µM*	-17.1%
CCN1CCN(C(=O)C2(NC(=O)Nc3ccccc3Cl)CCCCC2)CC1	5.8%	4.8%	-5.9%	-19.1%	-3.6%	-1.6%
Cc1cc(NS(=O)(=O)c2ccc(NC(=O)COc3ccc(Cl)cc3)cc2)nc(C)n1	?	nt	nt	-27.7%	nt	nt
Cc1ccc(NC(=O)CN(C)S(=O)(=O)c2cccc3cccnc23)cc1C	?	-1.0%	-1.5%	nt	-6.7%	11.9%
CCc1ccc(NC(=O)c2cnn(-c3ccccc3)c2C)cc1	0.675µM*	?	0.501µM*	5.62µM*	?	0.562µM*
COc1ccc(NC(=O)C(NS(=O)(=O)c2cccs2)C(C)C)cc1Cl (centres undefined)	0.9%	-4.6%	-2.5%	nt	10.7%	-1.9%
Cc1nn(CC(=O)OCC(=O)Nc2cccc(S(N)(=O)=O)c2)c(C)c1[N+](=O)[O-]	nt	4.1%	nt	nt	?	nt
CSC1=NC(=O)/C(=C/c2ccc(SC)cc2)S1	9.53µM*	7.7%	-1.3%	-13.1%	?	6.5%
CC(=O)c1ccc(/C=C/c2nc3ccccc3n2C)o1	5.36µM*	16.4µM*	1.26µM*	nt	?	1µM*
CC(C)C(NC(=O)c1ccco1)C(=O)OCC(=O)c1ccccc1 (centres undefined)	16.9µM*	2.2%	0.4%	nt	11.7%	6.0%
